Screens deposited in PubChem BioAssay by Broad Institute.
The sample as a whole holds a higher share of hits than the screen did.
IDE exosite inh – exo-site inhibitors of human IDE, primary screen, biochemical, fluorescence anisotropy, probe displacement; 6.3% of 17,000 active; Insulin-degrading enzyme (Homo sapiens), P14735; AID 1259349, 2017; z-score at 20 µM; purified IDE, FL-6b probe fluorescence polarization; active compounds read low;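 active = z-score of -3 or lower, meaning strong loss of probe binding signal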;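 also: His-tagged human IDE residues 42-1019 made in E. coli with 30 nM FL-6b probe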
Target sequence (P14735 42-1019 limits assumed): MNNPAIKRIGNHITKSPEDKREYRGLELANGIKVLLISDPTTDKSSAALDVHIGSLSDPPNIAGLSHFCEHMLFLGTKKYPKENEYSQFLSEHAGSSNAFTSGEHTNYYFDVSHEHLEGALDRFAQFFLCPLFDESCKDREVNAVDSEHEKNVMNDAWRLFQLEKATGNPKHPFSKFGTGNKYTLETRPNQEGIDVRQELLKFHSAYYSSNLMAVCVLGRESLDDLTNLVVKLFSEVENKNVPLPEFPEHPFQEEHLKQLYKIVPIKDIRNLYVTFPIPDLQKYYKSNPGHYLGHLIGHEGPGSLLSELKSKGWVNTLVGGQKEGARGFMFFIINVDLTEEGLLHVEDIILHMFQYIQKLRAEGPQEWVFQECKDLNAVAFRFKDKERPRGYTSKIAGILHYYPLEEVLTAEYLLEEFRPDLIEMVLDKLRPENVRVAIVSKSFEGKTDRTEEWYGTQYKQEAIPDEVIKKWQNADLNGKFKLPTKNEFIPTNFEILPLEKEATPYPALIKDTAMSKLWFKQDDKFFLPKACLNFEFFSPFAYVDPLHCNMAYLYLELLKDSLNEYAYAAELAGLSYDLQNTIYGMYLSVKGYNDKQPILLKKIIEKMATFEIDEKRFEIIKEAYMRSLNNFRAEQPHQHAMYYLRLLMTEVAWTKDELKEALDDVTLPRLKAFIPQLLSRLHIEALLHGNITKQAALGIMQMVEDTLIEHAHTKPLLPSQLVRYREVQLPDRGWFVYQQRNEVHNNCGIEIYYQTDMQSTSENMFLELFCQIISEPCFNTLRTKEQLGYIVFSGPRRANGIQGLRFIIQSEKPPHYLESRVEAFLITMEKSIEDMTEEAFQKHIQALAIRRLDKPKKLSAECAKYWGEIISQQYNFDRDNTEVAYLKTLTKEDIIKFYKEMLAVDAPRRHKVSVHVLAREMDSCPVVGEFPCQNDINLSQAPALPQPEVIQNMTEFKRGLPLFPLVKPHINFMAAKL
Of the large screens only hits and unclear results are named; the others gave an inactive call; ! = not active in a repeat.

O=C(NC1CCCC1)N1CCCCN2[C@H](CO)[C@@H](c3ccc(/C=C/c4ccccc4)cc3)[C@@H]2C1	none
CCCN1C[C@@H](C)[C@H](OC)CN(C)C(=O)c2cc(NS(=O)(=O)c3ccccc3)ccc2OC[C@H]1C	none
CC(C)CC#Cc1ccc([C@H]2[C@H](CO)N3C(=O)CN(C(=O)Nc4ccc(F)cc4)C[C@@H]23)cc1	none
COc1cccc(-c2ccc([C@H]3[C@H](CO)N4CCCCN(C(=O)NC(C)C)C[C@@H]34)cc2)c1	IDE exosite inh -12
COCC(=O)N1CCCCN2[C@H](CO)[C@H](c3ccc(-c4ccc(F)cc4)cc3)[C@@H]2C1	none
O=C(c1cnccn1)N1CC(=O)N2[C@H](CO)[C@@H](c3ccc(C4=CCCCC4)cc3)[C@@H]2C1	none
C/C=C/c1ccc([C@H]2[C@@H](CO)N(C(=O)Cc3ccccn3)[C@H]2C#N)cc1	none
Cc1cccc(-c2ccc([C@H]3[C@@H](CO)N4CCCCN(C(=O)c5ccncc5)C[C@H]34)cc2)c1	IDE exosite inh -18
COc1ccccc1-c1ccc2c(c1)[C@H]1[C@H](CCN1C(=O)CN1CCOCC1)[C@H](CO)N2C	IDE exosite inh -3.3
COc1ccc2c3c([nH]c2c1)[C@@H](CO)N(Cc1cccc(F)c1)CC31CCN(C(C)=O)CC1	IDE exosite inh -4.2
C/C=C/c1ccc([C@@H]2[C@@H](CO)N3C(=O)CN(C(=O)Nc4ccc(F)cc4)C[C@H]23)cc1	none
CCNC(=O)c1cc2c(c(-c3cccc(-c4cccnc4)c3)n1)[C@@H](CCO)N(S(C)(=O)=O)C2	none
COc1ccc2c3c(n(C)c2c1)[C@H](CO)N(S(C)(=O)=O)CC31CCN(Cc2nccs2)CC1	none
COc1ccccc1-c1ccc([C@H]2[C@@H](CO)N(C(=O)C3CC3)[C@H]2C#N)cc1	none
O=C(C1CCOCC1)N1CC(=O)N2[C@@H](CO)[C@@H](c3ccc(-c4ccccc4F)cc3)[C@@H]2C1	none
Cc1ccccc1S(=O)(=O)N1CC(=O)N2[C@H](CO)[C@@H](c3ccc(C#CCC(C)C)cc3)[C@@H]2C1	none
COc1cccc(NC(=O)Nc2ccc3c(c2)C(=O)N(C)C[C@@H](OC)[C@@H](C)CN[C@@H](C)CO3)c1	none
CCC(=O)N1CCCCN2[C@H](CO)[C@H](c3ccc(C#CCOC)cc3)[C@H]2C1	none
COCC(=O)N1CCCCN2[C@@H](CO)[C@@H](c3ccc(-c4ccc(OC)cc4)cc3)[C@@H]2C1	none
COc1ccc(CN(C)C[C@@H]2OCCCC[C@@H](C)Oc3ccc(NC(=O)C4CCCCC4)cc3C(=O)N([C@@H](C)CO)C[C@@H]2C)cc1	none
CCCC#Cc1ccc([C@H]2[C@@H](CO)N3CCCCN(S(C)(=O)=O)C[C@@H]23)cc1	none
COc1ccc(C#Cc2ccc([C@@H]3[C@H]4CN(S(=O)(=O)c5ccccc5)CCCCN4[C@H]3CO)cc2)cc1	none
CO[C@H]1CN(C)C(=O)c2cc(NC(=O)c3cnccn3)ccc2OC[C@H](C)NC[C@@H]1C	none
COCC(=O)N1CC(=O)N2[C@@H](CO)[C@H](c3ccc(-c4ccccc4)cc3)[C@@H]2C1	none
C[C@H]1CCc2cnnn2COCCNC1=O	none
COCC(=O)NC[C@H]1N[C@H](CO)[C@H]1c1ccc(-c2ccccc2F)cc1	IDE exosite inh -3.3
CCCC#Cc1ccc([C@@H]2[C@H](CO)N3CCCCN(S(C)(=O)=O)C[C@@H]23)cc1	none
Cc1cccc(-c2ccc([C@H]3[C@@H](CO)N4CCCCN(C(=O)c5cccnc5)C[C@@H]34)cc2)c1	none
COc1ccccc1-c1ccc([C@H]2[C@@H](CO)N(C(=O)C3CCC3)[C@H]2C#N)cc1	none
COCC(=O)N1CC(=O)N2[C@@H](CO)[C@H](c3ccc(C#CC(C)C)cc3)[C@@H]2C1	none
COc1ccccc1-c1ccc([C@H]2[C@@H](CO)N3CCCCN(Cc4ccncc4)C[C@@H]23)cc1	IDE exosite inh -4.6
O=C1CNC[C@@H]2[C@@H](c3ccc(C4=CCCC4)cc3)[C@H](CO)N12	none
CCS(=O)(=O)Nc1ccc2c(c1)C(=O)N(C)[C@@H]1CC[C@@H](CC(=O)NC3CCCCC3)O[C@@H]1CO2	none
COc1cccc(C#Cc2ccc([C@H]3[C@@H](CO)N(C(=O)C4CCOCC4)[C@H]3C#N)cc2)c1	IDE exosite inh -5.1
CC(C)[C@H]1C(=O)N[C@H](c2cccc(Cl)c2)CC=CC[C@H](C)Oc2ccccc2C(=O)N1C (mixture of isomers)	none
O=C(c1ccc(F)cc1)N1CCCCN2[C@H](C1)[C@H](c1ccc(C#CC3(O)CCCC3)cc1)[C@@H]2CO	none
CCC(=O)N1[C@H](CN(CC)C(=O)c2ccc(F)cc2)[C@H](c2ccccc2)[C@@H]1CO	none
O=C(c1ccncc1)N1CC(=O)N2[C@@H](CO)[C@H](c3ccc(/C=C/c4ccccc4)cc3)[C@@H]2C1	IDE exosite inh -16
COc1ccc(C#Cc2ccc3c(c2)[C@H]2[C@H](CCN2C(=O)Nc2ccc(C(F)(F)F)cc2)[C@@H](CO)N3C)cc1	none
O=C(C[C@H]1C[C@@H]2c3cc(NC(=O)c4ccc5c(c4)OCO5)ccc3O[C@@H]2[C@@H](CO)O1)NCc1ccc(Oc2ccccc2)cc1	none
CCCC#Cc1ccc([C@@H]2[C@H](CO)N3C(=O)CN(S(=O)(=O)Cc4ccccc4)C[C@@H]23)cc1	none
O=C(Nc1ccc2c(c1)[C@@H]1C[C@H](CC(=O)N3CCCCC3)O[C@H](CO)[C@@H]1O2)NC1CCCCC1	none
CCCNC(=O)N1[C@@H]2CNC[C@H]1C2c1ccc(/C=C/c2ccccc2)cc1 (some centres not stated)	IDE exosite inh -7.5
O=C1CN(Cc2ccccc2)C[C@@H]2[C@H](c3ccc(Br)cc3)[C@@H](CO)N12	none
O=S(=O)(c1ccccc1)N1CCCCN2[C@@H](CO)[C@@H](c3ccc(C#Cc4ccccc4)cc3)[C@@H]2C1	IDE exosite inh -5.9
O=C(C1CCOCC1)N1CC(=O)N2[C@H](C1)[C@@H](c1ccc(C#CCc3ccccc3)cc1)[C@@H]2CO	none
CCC(=O)N1CCCCN2[C@@H](CO)[C@@H](c3ccc(C#CCOC)cc3)[C@@H]2C1	none
COc1ccc(-c2ccc([C@H]3[C@H](CO)N4C(=O)CN(C(=O)C5CCCC5)C[C@@H]34)cc2)cc1	none
COc1cccc(-c2ccc([C@H]3[C@H](C#N)N(C(=O)Cc4ccccc4)[C@H]3CO)cc2)c1	IDE exosite inh -3
CN1CCCCN2[C@H](CO)[C@H](c3ccc(C#Cc4ccccc4F)cc3)[C@H]2C1	IDE exosite inh -4.5
OC[C@H]1[C@@H](c2ccc(C#Cc3ccccc3)cc2)[C@@H]2CN(Cc3cncnc3)CCCCN12	IDE exosite inh -16
O=C(C1CCCCC1)N1CC(=O)N2[C@@H](CO)[C@@H](c3ccc(C#Cc4cccc(F)c4)cc3)[C@@H]2C1	IDE exosite inh -4.5
N#C[C@H]1[C@H](c2ccc(C#CC3CC3)cc2)[C@H](CO)N1C(=O)Cc1ccccn1	none
N#C[C@@H]1[C@H](c2ccccc2-c2ccccc2F)[C@H](CO)N1C(=O)Cc1ccccc1	none
COCC(=O)N1CCCCN2[C@H](C1)[C@H](c1ccc(-c3ccc(OC)cc3)cc1)[C@@H]2CO	none
C[C@H]1CN([C@@H](C)CO)C(=O)c2cc(C#CC3(O)CCCC3)cnc2O[C@H]1CN(C)S(=O)(=O)c1cccc(F)c1	none
N#C[C@@H]1[C@H](c2ccccc2)[C@@H](CO)N1C(=O)Cc1ccccn1	none
COc1cccc(C(=O)Nc2ccc3c(c2)OC[C@@H](C)N(CCc2ccccc2)C[C@@H](C)[C@H](OC)CN(C)C3=O)c1	none
